# In PubChem BioAssay (NCI):
# Compounds without any hit were thinned out: in the full panel of roughly 83,000, 20% have a hit.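 Single-dose data. Exposure time 48 hours. Values below 10 considered active.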 Values without a mark were called inactive. Activity calls are given as the source filed them.
# Key:
# Experiment in all cases: NCI-60 one-dose screen, 48 h (100 = growth as untreated, 0 = no growth, -100 = all killed)
# Conditions in all cases: 10 µM
# [1] = tested on: NCI-H23 lung
# [2] = tested on: NCI-H226 lung
# [3] = tested on: NCI-H322M lung
# [4] = tested on: NCI-H522 lung
# [5] = tested on: A549/ATCC NSCLC
# [6] = tested on: 786-0 renal
# [7] = tested on: DU-145 prostate
# [8] = tested on: K-562 leukemia
# [9] = tested on: MALME-3M melanoma
# [10] = tested on: MDA-MB-231 breast
# [11] = tested on: RXF 393 renal
# [12] = tested on: SF-268 CNS
# [13] = tested on: SF-539 CNS
# [14] = tested on: UACC-257 melanoma
# [15] = tested on: M14 melanoma
# [16] = tested on: HOP-62 NSCLC
# [17] = tested on: NCI-H460 lung
# [18] = tested on: HOP-92 NSCLC
# [19] = tested on: COLO 205 colon
# [20] = tested on: SF-295 CNS
SMILES,growth [1] [%],growth [2] [%],growth [3] [%],growth [4] [%],growth [5] [%],growth [6],growth [7] [%],growth [8],growth [9] [%],growth [10],growth [11] [%],growth [12] [%],growth [13],growth [14] [%],growth [15] [%],growth [16] [%],growth [17],growth [18],growth [19],growth [20] [%]
CSc1ccc(-c2cc(-c3ccc(NC(=O)CCCN4CCCC4)cc3)nc(-c3ccc(NC(=O)CCCN4CCCC4)cc3)c2)cc1,92.8,81.9,94.8,62.5,46.2,80.7%,104,-36.4% (active),88.4,-4.05% (active),51.1,48.6,75.7%,95.3,88.4,,,,,
COc1cc(-c2nn(-c3cccc(NC(=O)CCNc4ccc(N5CCOCC5)cc4)c3)cc2-c2ccncc2)ccc1Cl,13.2,25.9,,11.9,17.5,19.1%,29.2,11.2%,21.9,-9.17% (active),20.9,31.8,29.1%,20.1,,27.1,4.77% (active),-6.34% (active),1.38% (active),13.4
COc1cc2nc(SCC(=O)Nc3cc(OC)c(OC)c(OC)c3)n(Cc3ccccc3)c(=O)c2cc1OC,69.6,45.9,65.2,,28.1,-6.9% (active),54.6,,45.6,41%,36.7,39.5,6.77% (active),20.6,,,68.7%,,96.2%,45.8
CCCCC1(O)CCCCC1,108,97.3,105,,103,92.6%,101,96.1%,97.2,103%,98.8,103,118%,102,99.3,,108%,,99.1%,97.6
Cc1ccc(-c2c3c(N)nc(-c4cccnc4)nc3nc3c2c(C)nn3-c2ccccc2)cc1,97.9,52.2,76.8,,68.4,80.9%,98.1,86.7%,91.9,75.9%,79,80.7,45.8%,,97.3,,85%,46.5%,83.6%,96.1
